Legend:
Test in all cases: DAPPL (digital affinity profiling via proximity ligation, sequencing); 10 mM Tris-HCl pH 7.5, 50 mM NaCl, 1 mM DTT, 4% glycerol, room temperature, 30 min; GST-TFs on glutathione beads, 16-mer random dsDNA library, 0.1% formaldehyde crosslink after washing; high values mean tight binding
Settings in all cases: protein: recombinant; tags: N-terminal GST; dsDNA, one strand shown
FLI1 = biological target: T1, FLI1 (Homo sapiens, UniProt Q01543 1-452)
T1 sequence: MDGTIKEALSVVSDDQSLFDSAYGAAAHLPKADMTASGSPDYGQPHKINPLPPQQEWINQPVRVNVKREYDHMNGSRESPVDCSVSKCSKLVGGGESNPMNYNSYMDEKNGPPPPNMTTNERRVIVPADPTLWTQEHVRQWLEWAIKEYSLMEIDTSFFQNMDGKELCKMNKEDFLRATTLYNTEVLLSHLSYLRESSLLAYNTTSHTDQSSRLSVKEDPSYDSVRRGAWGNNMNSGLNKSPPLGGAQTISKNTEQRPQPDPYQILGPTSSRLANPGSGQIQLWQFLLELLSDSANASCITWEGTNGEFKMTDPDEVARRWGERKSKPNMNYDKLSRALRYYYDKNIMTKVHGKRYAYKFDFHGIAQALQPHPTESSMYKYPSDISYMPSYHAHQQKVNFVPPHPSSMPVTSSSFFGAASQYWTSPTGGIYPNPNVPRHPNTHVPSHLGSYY
Summary of the method: (§1)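 Sequencing on an Illumina NextSeq500 followed washing, crosslinking with 0.1% formaldehyde, proximity ligation (BsaI/T4 ligase, 1 h, 37 °C) and PCR amplification of pools that had been incubated for 30 min at room temperature with 200 nmole of a random double-stranded 16-mer DNA library in Tris/NaCl/DTT/glycerol buffer. Each pool held DNA-barcoded human transcription factors, expressed in yeast as GST fusions and captured on glutathione beads, plus a tag-only sample. Binding signal is a hexamer's read frequency for a factor divided by its frequency in the tag-only sample.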

ELK1 = biological target: T2, ELK1 (Homo sapiens, UniProt P19419 1-428)
T2 sequence: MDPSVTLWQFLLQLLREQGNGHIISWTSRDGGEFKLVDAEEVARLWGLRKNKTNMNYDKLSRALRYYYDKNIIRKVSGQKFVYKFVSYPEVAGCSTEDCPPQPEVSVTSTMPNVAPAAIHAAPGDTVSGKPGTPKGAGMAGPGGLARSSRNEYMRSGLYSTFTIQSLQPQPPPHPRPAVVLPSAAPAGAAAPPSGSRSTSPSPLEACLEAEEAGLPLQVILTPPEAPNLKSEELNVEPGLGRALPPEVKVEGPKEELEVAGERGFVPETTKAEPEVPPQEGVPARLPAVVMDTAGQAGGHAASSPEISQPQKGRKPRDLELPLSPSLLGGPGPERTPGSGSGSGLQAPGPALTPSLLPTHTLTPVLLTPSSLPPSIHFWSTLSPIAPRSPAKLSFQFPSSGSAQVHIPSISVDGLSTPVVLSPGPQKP
Summary of the method: as §1

GABPA = biological target: T3, GABPA (Homo sapiens, UniProt Q06546 1-454)
T3 sequence: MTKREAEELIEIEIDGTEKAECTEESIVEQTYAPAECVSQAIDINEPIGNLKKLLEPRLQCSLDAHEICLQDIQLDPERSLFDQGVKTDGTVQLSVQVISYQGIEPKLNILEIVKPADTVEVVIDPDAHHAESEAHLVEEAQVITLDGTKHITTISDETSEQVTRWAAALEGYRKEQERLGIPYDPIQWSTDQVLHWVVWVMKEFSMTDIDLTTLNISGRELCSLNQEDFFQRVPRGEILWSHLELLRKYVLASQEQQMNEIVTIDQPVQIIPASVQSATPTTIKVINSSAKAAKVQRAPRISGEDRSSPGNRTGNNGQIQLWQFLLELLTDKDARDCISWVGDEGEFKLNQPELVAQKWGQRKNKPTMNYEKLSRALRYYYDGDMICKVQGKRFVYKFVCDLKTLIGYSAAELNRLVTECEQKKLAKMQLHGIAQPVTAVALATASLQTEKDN
Summary of the method: as §1

ERG = biological target: T4, ERG (Homo sapiens, UniProt P11308 1-479)
T4 sequence: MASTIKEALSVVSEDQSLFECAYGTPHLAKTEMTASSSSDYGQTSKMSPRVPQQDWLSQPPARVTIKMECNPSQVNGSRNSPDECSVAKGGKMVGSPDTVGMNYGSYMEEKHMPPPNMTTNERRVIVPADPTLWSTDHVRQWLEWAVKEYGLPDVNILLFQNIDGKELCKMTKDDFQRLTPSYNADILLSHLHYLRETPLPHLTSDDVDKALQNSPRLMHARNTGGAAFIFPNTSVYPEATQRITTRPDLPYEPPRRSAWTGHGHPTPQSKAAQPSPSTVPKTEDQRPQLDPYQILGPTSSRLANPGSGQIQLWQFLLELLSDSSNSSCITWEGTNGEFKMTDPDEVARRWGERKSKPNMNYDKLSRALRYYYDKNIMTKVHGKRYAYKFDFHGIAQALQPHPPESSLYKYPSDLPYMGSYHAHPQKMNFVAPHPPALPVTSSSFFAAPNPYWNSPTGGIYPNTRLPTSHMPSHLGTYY
Summary of the method: as §1

ELF1 = ELF1 (Homo sapiens, UniProt P32519 1-619)
Summary of the method: as §1

EHF = biological target: T5, EHF (Homo sapiens, UniProt Q9NZC4 1-300)
T5 sequence: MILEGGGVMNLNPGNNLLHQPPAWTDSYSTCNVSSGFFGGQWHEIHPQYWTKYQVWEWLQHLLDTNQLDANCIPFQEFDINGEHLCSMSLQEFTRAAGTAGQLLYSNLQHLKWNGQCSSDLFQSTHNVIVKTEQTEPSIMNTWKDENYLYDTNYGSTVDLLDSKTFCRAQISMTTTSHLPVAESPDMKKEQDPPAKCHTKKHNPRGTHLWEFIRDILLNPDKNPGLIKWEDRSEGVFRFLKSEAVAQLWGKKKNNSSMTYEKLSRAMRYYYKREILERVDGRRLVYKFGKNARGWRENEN
Summary of the method: as §1

SPI1 = SPI1 (Homo sapiens, UniProt P17947 1-270)
Summary of the method: as §1

SPIB = SPIB (Homo sapiens, UniProt Q01892 1-262)
Summary of the method: as §1

ELK3 = biological target: T6, ELK3 (Homo sapiens, UniProt P41970 1-407)
T6 sequence: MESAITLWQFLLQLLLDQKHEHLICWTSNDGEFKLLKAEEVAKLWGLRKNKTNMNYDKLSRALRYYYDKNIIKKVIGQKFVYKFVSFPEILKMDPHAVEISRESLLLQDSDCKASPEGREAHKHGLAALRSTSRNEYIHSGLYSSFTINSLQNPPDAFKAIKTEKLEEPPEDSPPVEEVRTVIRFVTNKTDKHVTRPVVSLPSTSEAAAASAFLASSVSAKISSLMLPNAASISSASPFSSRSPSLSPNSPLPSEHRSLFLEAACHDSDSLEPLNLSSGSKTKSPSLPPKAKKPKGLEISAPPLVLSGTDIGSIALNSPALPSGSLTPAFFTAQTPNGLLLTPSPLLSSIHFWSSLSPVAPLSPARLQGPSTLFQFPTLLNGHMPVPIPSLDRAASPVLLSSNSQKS
Summary of the method: as §1

Sequence of ELF1 (P32519 whole entry): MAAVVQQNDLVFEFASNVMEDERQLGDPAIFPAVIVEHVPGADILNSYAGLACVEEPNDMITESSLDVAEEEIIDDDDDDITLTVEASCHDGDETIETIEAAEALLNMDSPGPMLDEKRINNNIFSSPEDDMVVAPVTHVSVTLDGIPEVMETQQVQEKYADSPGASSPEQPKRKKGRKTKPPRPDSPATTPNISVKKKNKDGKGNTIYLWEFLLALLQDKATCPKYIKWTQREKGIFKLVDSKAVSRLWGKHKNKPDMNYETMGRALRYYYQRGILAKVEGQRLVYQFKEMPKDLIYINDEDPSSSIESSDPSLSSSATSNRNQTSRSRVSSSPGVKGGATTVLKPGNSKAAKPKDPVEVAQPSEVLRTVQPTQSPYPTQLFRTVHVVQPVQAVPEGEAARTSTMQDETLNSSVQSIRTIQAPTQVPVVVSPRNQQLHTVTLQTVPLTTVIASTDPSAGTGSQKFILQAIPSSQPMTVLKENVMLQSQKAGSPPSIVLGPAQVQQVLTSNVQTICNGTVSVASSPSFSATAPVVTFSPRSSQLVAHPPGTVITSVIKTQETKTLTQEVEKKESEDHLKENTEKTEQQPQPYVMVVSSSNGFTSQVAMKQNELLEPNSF
Sequence of SPIB (Q01892 whole entry): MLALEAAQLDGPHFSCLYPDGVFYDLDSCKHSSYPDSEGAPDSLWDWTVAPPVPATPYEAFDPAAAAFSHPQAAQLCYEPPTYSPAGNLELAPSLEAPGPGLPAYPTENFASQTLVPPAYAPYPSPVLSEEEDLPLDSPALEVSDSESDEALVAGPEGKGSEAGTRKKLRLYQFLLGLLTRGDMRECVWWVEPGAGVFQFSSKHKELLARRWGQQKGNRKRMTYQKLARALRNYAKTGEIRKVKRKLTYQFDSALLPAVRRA

CTTACG
binding signal (FLI1): 1.16 fold enrichment (6-mer frequency, TF over GST control)
binding signal (ELK1): 1.15 fold enrichment (6-mer frequency, TF over GST control)
binding signal (GABPA): 1.11 fold enrichment (6-mer frequency, TF over GST control)
binding signal (ERG): 1.02 fold enrichment (6-mer frequency, TF over GST control)
binding signal (ELF1): 1.1 fold enrichment (6-mer frequency, TF over GST control)
binding signal (EHF): 1.07 fold enrichment (6-mer frequency, TF over GST control)
binding signal (SPI1): 1.09 fold enrichment (6-mer frequency, TF over GST control)
binding signal (SPIB): 1.06 fold enrichment (6-mer frequency, TF over GST control)
binding signal (ELK3): 1.07 fold enrichment (6-mer frequency, TF over GST control)

AATTGG
binding signal (FLI1): 1.38 fold enrichment (6-mer frequency, TF over GST control)
binding signal (ELK1): 1.36 fold enrichment (6-mer frequency, TF over GST control)
binding signal (GABPA): 1.31 fold enrichment (6-mer frequency, TF over GST control)
binding signal (ERG): 1.34 fold enrichment (6-mer frequency, TF over GST control)
binding signal (ELF1): 1.33 fold enrichment (6-mer frequency, TF over GST control)
binding signal (EHF): 1.42 fold enrichment (6-mer frequency, TF over GST control)
binding signal (SPI1): 1.4 fold enrichment (6-mer frequency, TF over GST control)
binding signal (SPIB): 1.42 fold enrichment (6-mer frequency, TF over GST control)
binding signal (ELK3): 1.48 fold enrichment (6-mer frequency, TF over GST control)

AAGTGT
binding signal (FLI1): 1.18 fold enrichment (6-mer frequency, TF over GST control)
binding signal (ELK1): 1.29 fold enrichment (6-mer frequency, TF over GST control)
binding signal (GABPA): 1.32 fold enrichment (6-mer frequency, TF over GST control)
binding signal (ERG): 1.44 fold enrichment (6-mer frequency, TF over GST control)
binding signal (ELF1): 1.24 fold enrichment (6-mer frequency, TF over GST control)
binding signal (EHF): 1.24 fold enrichment (6-mer frequency, TF over GST control)
binding signal (SPI1): 1.6 fold enrichment (6-mer frequency, TF over GST control)
binding signal (SPIB): 1.38 fold enrichment (6-mer frequency, TF over GST control)
binding signal (ELK3): 1.37 fold enrichment (6-mer frequency, TF over GST control)

GCTCAG
binding signal (FLI1): 1.16 fold enrichment (6-mer frequency, TF over GST control)
binding signal (ELK1): 1.17 fold enrichment (6-mer frequency, TF over GST control)
binding signal (GABPA): 1.24 fold enrichment (6-mer frequency, TF over GST control)
binding signal (ERG): 1.18 fold enrichment (6-mer frequency, TF over GST control)
binding signal (ELF1): 1.21 fold enrichment (6-mer frequency, TF over GST control)
binding signal (EHF): 1.11 fold enrichment (6-mer frequency, TF over GST control)
binding signal (SPI1): 1.07 fold enrichment (6-mer frequency, TF over GST control)
binding signal (SPIB): 1.12 fold enrichment (6-mer frequency, TF over GST control)
binding signal (ELK3): 1.11 fold enrichment (6-mer frequency, TF over GST control)

ATCGCT
binding signal (FLI1): 1.09 fold enrichment (6-mer frequency, TF over GST control)
binding signal (ELK1): 1.09 fold enrichment (6-mer frequency, TF over GST control)
binding signal (GABPA): 1.09 fold enrichment (6-mer frequency, TF over GST control)
binding signal (ERG): 1.01 fold enrichment (6-mer frequency, TF over GST control)
binding signal (ELF1): 1.04 fold enrichment (6-mer frequency, TF over GST control)
binding signal (EHF): 1.08 fold enrichment (6-mer frequency, TF over GST control)
binding signal (SPI1): 1.02 fold enrichment (6-mer frequency, TF over GST control)
binding signal (SPIB): 1.14 fold enrichment (6-mer frequency, TF over GST control)
binding signal (ELK3): 1.1 fold enrichment (6-mer frequency, TF over GST control)

ACCCGG
binding signal (FLI1): 1.62 fold enrichment (6-mer frequency, TF over GST control)
binding signal (ELK1): 1.67 fold enrichment (6-mer frequency, TF over GST control)
binding signal (GABPA): 1.62 fold enrichment (6-mer frequency, TF over GST control)
binding signal (ERG): 1.84 fold enrichment (6-mer frequency, TF over GST control)
binding signal (ELF1): 1.75 fold enrichment (6-mer frequency, TF over GST control)
binding signal (EHF): 1.96 fold enrichment (6-mer frequency, TF over GST control)
binding signal (SPI1): 1.54 fold enrichment (6-mer frequency, TF over GST control)
binding signal (SPIB): 1.77 fold enrichment (6-mer frequency, TF over GST control)
binding signal (ELK3): 1.71 fold enrichment (6-mer frequency, TF over GST control)

TTTCCA
binding signal (FLI1): 1.37 fold enrichment (6-mer frequency, TF over GST control)
binding signal (ELK1): 1.31 fold enrichment (6-mer frequency, TF over GST control)
binding signal (GABPA): 1.39 fold enrichment (6-mer frequency, TF over GST control)
binding signal (ERG): 1.23 fold enrichment (6-mer frequency, TF over GST control)
binding signal (ELF1): 1.36 fold enrichment (6-mer frequency, TF over GST control)
binding signal (EHF): 1.27 fold enrichment (6-mer frequency, TF over GST control)
binding signal (SPI1): 1.37 fold enrichment (6-mer frequency, TF over GST control)
binding signal (SPIB): 1.39 fold enrichment (6-mer frequency, TF over GST control)
binding signal (ELK3): 1.31 fold enrichment (6-mer frequency, TF over GST control)

ATACGT
binding signal (FLI1): 1.12 fold enrichment (6-mer frequency, TF over GST control)
binding signal (ELK1): 1.14 fold enrichment (6-mer frequency, TF over GST control)
binding signal (GABPA): 1.11 fold enrichment (6-mer frequency, TF over GST control)
binding signal (ERG): 1.09 fold enrichment (6-mer frequency, TF over GST control)
binding signal (ELF1): 1.11 fold enrichment (6-mer frequency, TF over GST control)
binding signal (EHF): 1.24 fold enrichment (6-mer frequency, TF over GST control)
binding signal (SPI1): 1.06 fold enrichment (6-mer frequency, TF over GST control)
binding signal (SPIB): 1.13 fold enrichment (6-mer frequency, TF over GST control)
binding signal (ELK3): 1.12 fold enrichment (6-mer frequency, TF over GST control)
